Screening results as filed in PubChem BioAssay.
Shown are actives, neighbours in structure and some others; about 2.8% of the full set was active somewhere.
IDE act: activators of human insulin-degrading enzyme in cells. 0.073% of 340,000 active. activation, % at 5.96 µM. HEK cells, FAbeta-B cleavage, fluorescence polarization; 0% vehicle, 100% cell-free pure enzyme wells. AID 493087;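 active means activation above the mean of all tested compounds plus 3 SD, set per screening campaign, cut at about 17% in these data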
PP1 counter: counter-screen for PP5 inhibitors: inhibitors of human PP1-alpha; P62136; inhibition, % at 6.7 µM; purified PP1alpha, OMFP fluorescence; 0.9% of 320,000 active;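 active means inhibition above the mean inhibition of all tested compounds plus 3 SD, computed separately for each screening campaign, cut at about 15% in these data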
Exocytosis inh: blocks lytic granule exocytosis. TALL-104 LAMP-1 surface exposure, flow cytometry; cells stimulated with thapsigargin and PMA. inhibition, % at 10 µM. 0.66% of 360,000 active. AID 651702;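 active means inhibition above about 55%, limit read from the data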
PP5 primary: inhibitors of human protein phosphatase 5 (PP5). P53041. purified PP5c, OMFP substrate fluorescence. inhibition, % at 6.7 µM. 0.18% of 320,000 active;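 active means inhibition above the campaign's mean inhibition across all tested compounds plus 3 SD, cut at about 9.5% in these data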
Target sequence (P53041 whole entry, looked up): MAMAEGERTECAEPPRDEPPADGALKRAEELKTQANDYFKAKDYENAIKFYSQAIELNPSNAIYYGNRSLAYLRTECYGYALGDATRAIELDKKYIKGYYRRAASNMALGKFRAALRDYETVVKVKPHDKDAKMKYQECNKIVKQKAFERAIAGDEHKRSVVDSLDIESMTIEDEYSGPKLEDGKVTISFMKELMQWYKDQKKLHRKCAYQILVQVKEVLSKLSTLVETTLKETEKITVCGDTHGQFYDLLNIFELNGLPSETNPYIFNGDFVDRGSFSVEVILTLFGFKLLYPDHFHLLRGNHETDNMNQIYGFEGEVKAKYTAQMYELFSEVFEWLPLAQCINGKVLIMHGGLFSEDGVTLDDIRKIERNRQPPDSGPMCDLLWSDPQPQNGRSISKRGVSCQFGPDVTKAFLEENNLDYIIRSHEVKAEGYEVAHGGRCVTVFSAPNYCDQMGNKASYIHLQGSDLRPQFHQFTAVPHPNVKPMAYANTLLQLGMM
SKKanGAS inh: inhibitors of SKKanGAS S. pyogenes growth in kanamycin (SK-promoter or general growth effect) | BacTiter-Glo, 6 h | inhibition, % at 7.5 µM | 1.3% of 300,000 active | AID 1662;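 active means mean replicate score, as percent of positive control median, at least 50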;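 further: strain carries kanamycin resistance gene driven by streptokinase promoter and grows in 40 µg/ml kanamycin; loss of luminescence reflects streptokinase promoter inhibition or plain growth inhibition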
IDE inh: inhibitors of human insulin-degrading enzyme in cells; P14735; HEK cells, FAbetaB cleavage, fluorescence polarization; inhibition, % at 5.59 µM; 0.41% of 320,000 active;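 active means percent inhibition above the average of all tested compounds plus 3 SD, set per screening campaign, cut at about 16% in these data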;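 further: IDE supplied by intact live HEK cells; FP after avidin binding of uncleaved biotin substrate so inhibition keeps polarization high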
PP1 confirm: human PP1 phosphatase inhibition, confirmation | inhibition, % at 6.7 µM | purified PP1alpha, OMFP substrate fluorescence | 52% of 1,900 active | AID 2358 | shares compounds with PP1 counter;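 active means mean PP1 inhibition above a set limit taken from the earlier primary screen, cut at about 15% in these data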
PP5 inh counter: PP5 phosphatase inhibition, counter-screen for PP1 inhibitors. AID 2360. inhibition, % at 6.7 µM. purified PP5c, OMFP fluorescence. 4% of 1,900 active. shares compounds with PP1 counter;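 active means mean PP5 inhibition over triplicate wells above about 9.5% taken from the earlier PP1 screen, limit read from the data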
Of the large screens only hits and unclear results are named; the others gave an inactive call (follow-up assays come after a bar, where shown).

O=C(Nc1ccccc1)c1ccc2nc(-c3ccco3)c(-c3ccco3)nc2c1	PP1 counter 21 | PP1 confirm inactive | PP5 inh counter inactive
N#C/C(=C\c1ccc(-c2ccc([N+](=O)[O-])cc2Br)o1)C(=O)N1CCN(c2ccccc2)CC1	none
O=C(O)C(CCc1ccccc1)(Cc1ccccc1)C(=O)O	none (no result: PP1 counter, PP5 primary, SKKanGAS inh, IDE inh)
O=[N+]([O-])c1ccc(C=CC=Cc2ccccc2)cc1	none (no result: IDE act, PP1 counter, PP5 primary, SKKanGAS inh, IDE inh)
Cc1ccn2c(Nc3ccccc3C)c(-c3ccccn3)nc2c1	PP1 counter 32, SKKanGAS inh 96 | PP1 confirm 39 | PP5 inh counter inactive
N#CC1CCN(C(=O)c2ccc3c(Cl)c4c(nc3c2)CCCC4)CC1	PP1 counter 23 | PP1 confirm inactive | PP5 inh counter inactive
O=C(CN1C(=O)c2ccccc2C1=O)Nc1cccc(Cl)c1	none
O=C1OC(c2ccc(O)cc2)(c2ccccc2O)c2ccccc21 (stereo not given)	none (no result: PP1 counter, PP5 primary, SKKanGAS inh, IDE inh)
Nc1nc2ccccc2[nH]1	none (no result: PP1 counter, PP5 primary, IDE inh)
CC(NC(=O)Nc1ccc(Cl)cc1)c1ccccc1 (stereo not given)	none (no result: PP1 counter, PP5 primary, IDE inh)
COc1ccc(C)cc1NC(=O)c1cc2c(s1)CCC2	PP1 counter 18 | PP1 confirm inactive | PP5 inh counter inactive
CCc1ccc2c(c1)C(NC(C)=O)C(=O)N2CCN1CCOCC1 (stereo not given)	PP1 counter 41 | PP1 confirm 36 | PP5 inh counter inactive
O=C(O)c1cc(-c2cccs2)nn1-c1cccc(Cl)c1	PP1 counter 29 | PP1 confirm 27 | PP5 inh counter inactive
O=C(O)c1n[nH]c2c1CC(C1CCCCC1)CC2 (stereo not given)	PP1 counter 19 (no result: SKKanGAS inh) | PP1 confirm inactive | PP5 inh counter inactive
C#CCOCCOCCOCCNc1nc(N2CCN(C(=O)[C@H](Cc3cc4ccccc4[nH]3)n3cc([C@@H](N)CC(C)C)nn3)CC2)nc(N2CCN(C(=O)[C@H](Cc3cc4ccccc4[nH]3)n3cc([C@@H](N)CC(C)C)nn3)CC2)n1	PP1 counter 43 | PP1 confirm inactive | PP5 inh counter inactive
CC(=O)c1ccc(NC(=O)c2ccc3nc(-c4ccco4)c(-c4ccco4)nc3c2)cc1	PP1 counter 34 | PP1 confirm 25 | PP5 inh counter inactive
CC1CC(C)CN(CC(O)COCc2ccccc2F)C1 (stereo not given)	PP1 counter 39 | PP1 confirm inactive | PP5 inh counter inactive
COc1ccc(C2CC(c3ccccc3)=NN2C(=O)CCC(=O)O)cc1 (stereo not given)	none
CC(/C=N/NC(=O)CSc1ccccn1)=C\c1ccc(C(C)C)cc1	none
CN1CCN(C(=S)C(=O)Nc2ccc(Br)cc2)CC1	none
COc1nc(Nc2cccc(F)c2)nc(OC)n1	none
CC1=CC(C)(C)NC(=S)N1c1ccc(N(C)C)cc1	none (no result: PP1 counter, PP5 primary, SKKanGAS inh, IDE inh)
CN1CCC(NC(=O)Nc2cccc(C(F)(F)F)c2)CC1	none
CCOC(=O)C1CCCN(c2nc3ccccc3nc2C(C#N)C(=O)OCC)C1 (stereo not given)	PP1 counter 21 | PP1 confirm inactive | PP5 inh counter inactive
Cc1ccc(C(=O)Cn2c(=N)n(N)c3ccccc32)cc1	none
Cc1noc(/C=C/c2ccco2)c1S(=O)(=O)N1CCC(C(=O)N2CCc3ccccc3C2)CC1	PP1 counter 19 | PP1 confirm 26 | PP5 inh counter inactive
COc1c(N2CCN(C(=S)NC3CC4CCC3C4)C(C)C2)c(F)cc2c(=O)c(C(=O)O)cn(C3CC3)c12 (stereo not given)	PP1 counter 21, SKKanGAS inh 101 | PP1 confirm 38 | PP5 inh counter inactive
O=C(O)c1cc(-c2ccco2)nn1-c1cccc(Cl)c1	none
COc1ccc(Cl)cc1NC(=O)c1nnn(CC(=O)Nc2ccc3c(c2)OCO3)c1N	PP1 counter 25 | PP1 confirm 26 | PP5 inh counter inactive
Cc1cccc(C)c1NC(=O)C(c1ccccc1)N1CCC(c2ccccc2)CC1 (stereo not given)	none (no result: IDE act, PP1 counter, PP5 primary, SKKanGAS inh, IDE inh)
Cc1cc2oc(C(=O)Nc3ccc(S(=O)(=O)Nc4ncccn4)cc3)c(C)c2cc1Cl	none (no result: PP1 counter, PP5 primary, SKKanGAS inh, IDE inh)
Cc1sc2nc(CN3CCCC3)nc(N3CCN(S(=O)(=O)c4cccc(F)c4)CC3)c2c1C	PP1 counter 19 (no result: SKKanGAS inh) | PP1 confirm inactive | PP5 inh counter inactive
Cc1ccc2nc(-c3ccccn3)c(Nc3ccccc3C)n2c1	PP1 counter 30, SKKanGAS inh 92 | PP1 confirm 42 | PP5 inh counter inactive
Oc1ccccc1CNCC12CC3CC(CC(C3)C1)C2	none
O=c1[nH]c(CN2CCc3ccccc32)nc2scc(-c3cccs3)c12	PP1 counter 19 | PP1 confirm inactive | PP5 inh counter inactive
COc1ccc(CCNC(=S)NC2CCN(Cc3ccccc3)CC2)cc1	none
CCCC(=O)NC(c1ccc(Cl)cc1)c1ccc2cccnc2c1O (stereo not given)	PP1 counter 23, SKKanGAS inh 58 | PP1 confirm 20 | PP5 inh counter inactive
O=c1c2ccccc2ncn1-c1ccc(Cl)cc1	none
Cc1cccc(C)c1NC(=O)C1(C)CSCC(=O)N1Cc1ccco1 (stereo not given)	none (no result: IDE act, PP1 counter, PP5 primary, SKKanGAS inh, IDE inh)
CC(OC(=O)Cc1c[nH]c2ccccc12)C(=O)Nc1ccccc1F (stereo not given)	none
COCCn1c(C)cc(C2=NNC(=Nc3ccc(OC)cc3)SC2)c1C	PP1 counter 20 | PP1 confirm inactive | PP5 inh counter inactive
Cc1ccc(NC(=O)COc2cccc(/C=C3\SC(=S)N(CCC(=O)O)C3=O)c2)cc1Cl	PP1 counter 39 | PP1 confirm inactive | PP5 inh counter inactive
COC(=O)C(NC(=O)CCc1nnc2ccc(N3CCC(C)CC3)nn12)C(C)C (stereo not given)	PP1 counter 31 | PP1 confirm inactive | PP5 inh counter inactive
Cc1cccc(C)c1NC(=O)C1(C)CN(S(C)(=O)=O)CC(=O)N1CCc1c[nH]c2ccccc12 (stereo not given)	none (no result: IDE act, PP1 counter, PP5 primary, SKKanGAS inh, IDE inh)
O=C(/C=C/[C@H]1O[C@@H](n2ccc(=O)[nH]c2=O)[C@H](O)[C@@H]1O)NCC1CCCO1 (stereo not given in full)	none (no result: IDE act, PP1 counter, PP5 primary, SKKanGAS inh, IDE inh)
O=C1NC(NS(=O)(=O)c2ccccc2)(C(F)(F)F)C(=O)N1Cc1ccccc1 (stereo not given)	none
COC(=O)C1=C(C)N(CCCCCC(=O)O)C(=O)NC1c1ccccc1 (stereo not given)	none
